The text below walks through data of PubChem BioAssay (NCI).

The panel holds about 83,000 compounds, 20% with a hit somewhere; the sample as a whole holds those more often.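 Cells were grown in 96-well plates and exposed to the test compound at a single concentration for 48 hours; results are reported as percent growth, with values below 10 considered active.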 Unmarked numbers belong to inactive results. Calls of active or inactive are those of the source.

Test systems include NCI-H23 lung; NCI-H226 lung; NCI-H460 lung; HOP-92 NSCLC; NCI-H522 lung; 786-0 renal; COLO 205 colon; DU-145 prostate; K-562 leukemia; MALME-3M melanoma; MDA-MB-231 breast; RXF 393 renal; SF-268 CNS; SF-295 CNS; SF-539 CNS; UACC-257 melanoma; M14 melanoma; HOP-62 NSCLC; A549/ATCC NSCLC.
Common to all, as to assay: NCI-60 one-dose screen, 48 h (100 = growth as untreated, 0 = no growth, -100 = all killed)
Conditions in all cases: 10 µM unless noted

For the compound `CCOC(=O)c1c(-c2ccc(Cl)cc2)c(C#N)c2c(C#N)c(N)nn2c1N`, the growth was 85.9% in the test on NCI-H23 lung; 87.4% in the test with NCI-H226 lung; 77.3% in the test with NCI-H460 lung; 63.1% with HOP-92 NSCLC; 37.4% in the test with NCI-H522 lung; 82.6% in the test with 786-0 renal. Further, the growth in the test with COLO 205 colon is 69.8%; in the test with DU-145 prostate, 74.9%; in the test on K-562 leukemia it was 15.4%; in the test with MALME-3M melanoma, 72.9%; with MDA-MB-231 breast, 75.7%; in the test on RXF 393 renal, 77%. Further, the growth is 77.3% with SF-268 CNS; 57.2% in the test on SF-295 CNS; 71.6% in the test with SF-539 CNS; 60.3% in the test with UACC-257 melanoma; 75.5% in the test with M14 melanoma.

As to `COc1ccc(C/C(C)=C(\c2ccc(O)cc2)c2ccc(OCCN3CCCC3)cc2)cc1`, the growth in the test on NCI-H23 lung is 105%; with NCI-H226 lung, 113%; with HOP-62 NSCLC it was 102%; with NCI-H460 lung, 113%; with HOP-92 NSCLC, 104%; with NCI-H522 lung, 97.5%. Besides, the growth is 98% with A549/ATCC NSCLC; 100% in the test on 786-0 renal; 111% in the test on COLO 205 colon; 104% with DU-145 prostate; 85.5% with K-562 leukemia; 94.1% in the test with MALME-3M melanoma. For the same compound, the growth in the test with MDA-MB-231 breast is 104%; in the test with RXF 393 renal, 136%; in the test on SF-268 CNS it was 107%; with SF-295 CNS it was 102%; in the test with SF-539 CNS, 99.9%; in the test on UACC-257 melanoma it was 99.1%. For the same compound, the growth with M14 melanoma was 95.2%.

With `COc1cc2c(cc1O)[C@@]1(C)[C@H](c3ccccc3Br)OC(=O)N1CC2`, the growth is 94.3% with NCI-H23 lung; 83.9% in the test on NCI-H226 lung; 97.3% in the test on HOP-62 NSCLC; 96.5% in the test on NCI-H460 lung; 82.8% with HOP-92 NSCLC; 75.5% with NCI-H522 lung. For the same compound, the growth was 79.6% with A549/ATCC NSCLC; 104% in the test with 786-0 renal; 117% in the test with COLO 205 colon; 101% in the test on DU-145 prostate; 75% in the test with K-562 leukemia; 83.1% in the test with MALME-3M melanoma. Moreover, the growth is 95.6% in the test with MDA-MB-231 breast; 99.5% in the test with RXF 393 renal; 94.7% with SF-268 CNS; 102% in the test on SF-295 CNS; 95.1% with SF-539 CNS; 83.5% with UACC-257 melanoma.

Consider `O=C1/C(=C/c2ccc(C(F)(F)F)cc2)COc2ccc(O)cc21`, for which the growth is 98% in the test on NCI-H23 lung; 107% with NCI-H226 lung; 96.2% with HOP-62 NSCLC; 98.4% in the test with NCI-H460 lung; 82.4% with HOP-92 NSCLC; -13.6% (active) in the test with NCI-H522 lung. Besides, the growth in the test on A549/ATCC NSCLC was 87.1%; in the test with 786-0 renal, 80%; with COLO 205 colon, 90.7%; in the test on DU-145 prostate, 99.1%; with K-562 leukemia, 5.54% (active); with MALME-3M melanoma it was 88.7%. For the same compound, the growth in the test on MDA-MB-231 breast was 79.4%; in the test on RXF 393 renal, 102%; in the test on SF-268 CNS, 85.3%; with SF-295 CNS, 99.1%; with SF-539 CNS it was 86.7%; with UACC-257 melanoma, 98.1%. In the test with M14 melanoma, the growth is 85.6%.

As for `O=C(N/N=C/c1ccc(Cl)cc1Cl)c1ccc2nc(-c3ccc(Cl)cc3)[nH]c2c1`, the growth in the test on NCI-H23 lung is -0.367% (active); with NCI-H226 lung, 99.3%; in the test with HOP-62 NSCLC, 8.05% (active); with NCI-H460 lung, -33.6% (active); in the test on HOP-92 NSCLC it was 28.1%; in the test on NCI-H522 lung, 63.2%. Moreover, the growth with A549/ATCC NSCLC was -26.7% (active); in the test on 786-0 renal, -42.1% (active); with COLO 205 colon it was -23.9% (active); with DU-145 prostate, 30.5%; with K-562 leukemia, 8.67% (active); in the test on MALME-3M melanoma, -58.7% (active). Further, the growth was 9.48% (active) with MDA-MB-231 breast; 18.9% in the test on RXF 393 renal; 38% in the test on SF-268 CNS; -49.3% (active) in the test on SF-295 CNS; 37.1% in the test with SF-539 CNS; 31.7% with UACC-257 melanoma.

Turning to `Cc1ccc(-c2cc(C(=O)N3N=C(c4ccc(N)cc4)CC3c3ccc(Cl)cc3)c3ccccc3n2)cc1` (configuration not stated), the growth in the test with NCI-H23 lung was 49.4%; with NCI-H226 lung, 72.1%; in the test with HOP-62 NSCLC, 33.9%; in the test with NCI-H460 lung it was 12.9%; with HOP-92 NSCLC, 41.2%; in the test on NCI-H522 lung, -2.26% (active). For the same compound, the growth in the test on A549/ATCC NSCLC was 21.4%; in the test with 786-0 renal, 24.3%; in the test with COLO 205 colon it was 2.01% (active); in the test on DU-145 prostate, 18.6%; in the test with K-562 leukemia, 7.72% (active); with MALME-3M melanoma, 67%. In addition, the growth was 44.5% in the test on MDA-MB-231 breast; -0.262% (active) in the test with RXF 393 renal; 38.9% in the test on SF-268 CNS; 21.4% in the test with SF-295 CNS; -2.29% (active) in the test on SF-539 CNS; 43.7% in the test with UACC-257 melanoma. In addition, the growth with M14 melanoma is -24% (active).

Turning to `CCOC(=O)C/C(=N\Nc1cc(=O)[nH]c2ccc(Cl)cc12)C(=O)OCC`, the growth in the test on NCI-H23 lung is 95.3%; with NCI-H226 lung, 98.2%; in the test on HOP-62 NSCLC, 101%; with NCI-H460 lung, 103%; in the test on HOP-92 NSCLC, 87.5%; with NCI-H522 lung it was 105%. The growth in the test on 786-0 renal was 106%; in the test with COLO 205 colon, 121%; with DU-145 prostate, 106%; in the test with K-562 leukemia, 43.9%; in the test with MALME-3M melanoma, 95.8%; in the test with MDA-MB-231 breast, 98.8%. Besides, the growth with RXF 393 renal is 110%; with SF-268 CNS, 98.6%; with SF-295 CNS, 103%; with SF-539 CNS it was 98.8%; in the test on UACC-257 melanoma, 105%; with M14 melanoma, 95.5%.

Turning to `COc1cc2cc(Oc3ccc(NC(=O)Nc4ccccc4)cc3)c(C)nc2cc1OCCN1CCCCC1`, the growth with NCI-H23 lung was 96.5%; in the test with NCI-H226 lung, 99.8%; in the test on HOP-62 NSCLC, 94.9%; in the test with NCI-H460 lung, 33%; with HOP-92 NSCLC, 55.7%; in the test with NCI-H522 lung, 106%. Besides, the growth in the test on A549/ATCC NSCLC was 78.6%; in the test on 786-0 renal it was 68.3%; in the test with COLO 205 colon, 69.3%; in the test with DU-145 prostate, 89.6%; with K-562 leukemia, -45.6% (active); with MALME-3M melanoma it was -75% (active). For the same compound, the growth with MDA-MB-231 breast was 85.7%; in the test on RXF 393 renal, 53.5%; with SF-268 CNS, 83.5%; in the test on SF-295 CNS, 100%; in the test with SF-539 CNS, -80.4% (active); in the test on UACC-257 melanoma, 84%. Besides, the growth in the test on M14 melanoma was -90.1% (active).
